# Bioassay records deposited in PubChem BioAssay by National Center for Advancing Translational Sciences (NCATS).
# NS1 function inh – qHTS Assay for Inhibitors of Influenza NS1 Protein Function | Potency, µM (doses to about 46.1 µM), inactives show at the highest dose activity, positive = more growth | 270,000 compounds, 0.4% hits | AID 2326, 2010; also: potency is read from the fitted curve at half-maximal effect; actives are rising curves; nearly all actives have a fitted effect of over 50% in size
#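 Read-out: OD600 growth recovery of NS1-expressing budding yeast. Cells grown overnight at 30C in -URA glucose medium, washed, resuspended and diluted 1:100 in 2% galactose assay medium, pH 6.0. Same strain lacking NS1 served as positive control.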
# SARS PLP yeast – qHTS of Yeast-based Assay for SARS-CoV PLP; S. cerevisiae expressing SARS-CoV PLpro, growth rescue; 330,000 compounds, 0.19% hits; Potency, µM (titrated, usually from 32.9 µM), without a hit: at the highest dose activity, positive = growth rescue, actives largely listed as activators; also: potency is read from the fitted curve at half-maximal effect; 0% is about no effect; nearly all actives have a fitted effect of over 55% in size
# Pf growth 48h – Primary qHTS for delayed death inhibitors of the malarial parasite plastid, 48 hour incubation | P. falciparum luciferase growth in erythrocytes, 48 h | Potency, µM (series often up to 28.7 µM), inactives show top-dose activity change, negative = inhibition, hits mostly inhibitors | 310,000 compounds, 5.9% hits | AID 504832, 2011; active = well fitted inhibition curve with a large enough effect; inconclusive = small, poorly fitted or top-dose-only effect, or another doubt; inactive = no such curve, though single readings can be large or run the other way; also: potency is read from the fitted curve at half-maximal effect; % is scaled to controls: 0 for no effect and ±100 for the full control effect
#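 Compounds are pin-transferred into medium, infected erythrocytes (2% hematocrit, 0.1% parasitemia final) are added, and plates sit one parasite generation at 37 C in 5% CO2. Detection reagent is then added and luminescence measured.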
# Cycloheximide cs – Cycloheximide Counterscreen for Small Molecule Inhibitors of Shiga Toxin; cell reporter, cycloheximide protein synthesis inhibition counterscreen; 300,000 compounds, 12% hits; max response, %; in the data active = max response mostly above about 13%, no sharp cut-off; inactive = mostly below about 14%; also: read at 38.3 µM for the half of the compounds with a filed dose; 0% is about no effect
# Shiga inhibitor – A qHTS for Small Molecule Inhibitors of Shiga Toxin; Vero cells, Shiga toxin protein synthesis inhibition reporter; inhibition, % at 38.7 µM; 290,000 compounds, 9.2% hits; AID 2315, 2010; in the data active = inhibition mostly above about 28%, no sharp cut-off; inactive = mostly below about 43%; also: 0% is about no effect
# Pf growth 96h – Primary qHTS for delayed death inhibitors of the malarial parasite plastid, 96 hour incubation. 320,000 compounds, 6.9% hits. P. falciparum luciferase reporter growth, 96 h. Potency, µM (series often up to 28.7 µM), inactives show top-dose activity change, negative = inhibition, actives largely listed as inhibitors. AID 504834, 2011; active = well fitted inhibition curve with a large enough effect; inconclusive = small, poorly fitted or top-dose-only effect, or another doubt; inactive = no such curve, though single readings can be large or run the other way; also: potency is read from the fitted curve at half-maximal effect; % is scaled to controls: 0 for no effect and ±100 for the full control effect
#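 96 h incubation, 37 C, 5% CO2, of luciferase-reporter P. falciparum-infected RBCs (2% hematocrit, 0.05% parasitemia final) with test compounds; endpoint luminescence.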
# An asterisk follows results filed as active; ? = inconclusive; · = no result given. In the library only some 21% were active in any assay of this set; here they are far more common. Unless noted, calls follow the shape of the full dose curve.
SMILES,NS1 function inh,SARS PLP yeast,Pf growth 48h,Cycloheximide cs,Shiga inhibitor,Pf growth 96h
CCN(CC)/C(Sc1ccccc1)=C(/C(Cl)=C(Cl)Cl)[N+](=O)[O-],·,-2.0%,11.1%,24.3*,28.7,?
CN1CCc2nc(NC(=O)c3cccc(OC(F)F)c3)sc2C1,6.9%,2.3%,·,26.5*,23.0,?
CC(C)CNC(=O)CSc1ccc(S(=O)(=O)N(C)C2CCCCC2)cn1,·,-4.1%,9.28µM*,·,·,-13.4%
CCCc1cc(C(=O)Nc2cc(C)ccc2O)no1,-11.5%,-9.6%,-25.3%,18.4*,49.5*,15.8%
Cc1ccsc1CNC12CC3CC(CC(C3)C1)C2,1.9%,-1.8%,-15.6%,-2.3,-5.0,0.828µM*
COC(=O)C(Cc1c[nH]c2ccccc12)NC(=O)c1cccc(S(=O)(=O)N2CCCCC2)c1 (configuration not stated),·,-4.4%,?,·,·,?
NC(=O)c1ccc(C(=O)N/N=C(/Cc2ccccc2)c2ccccc2)cc1,-4.4%,3.9%,42.2%,25.9*,22.3,?
COc1cccc(NC(=O)c2ccc(OC(F)(F)F)cc2)c1,·,1.0%,130.5%,·,·,125.5%
COc1ccc(C(=O)C2CCCN(C(=O)CSC)C2)cc1OC (configuration not stated),24.3%,-6.0%,19.1%,-0.9,-2.7,13.1µM*
O=C(C1=C[C@@H]2[C@H]3C(=O)N(c4ccccc4)C(=O)[C@H]3[C@@H](C(=O)c3ccc(Cl)cc3)N2C=C1)c1ccccc1,?,-1.8%,?,9.6,-26.1,?
CCNC(=O)OCC(CC)NC(=O)OCC(C)C (configuration not stated),5.8%,-3.1%,1.3%,-7.6,-6.6,·
CCN(CC)S(=O)(=O)c1ccc(N2CCOCC2)c(NC(=O)CCOc2ccccc2)c1,-19.7%,-4.4%,9.28µM*,-3.5,13.6,?
Cc1cc(C)c(NC(=O)Nc2ccc3c(c2)OCO3)c(C)c1,11.7%,8.9%,2.1%,37.2*,82.4*,69.4%
CCOC(=O)c1nnn(-c2nonc2N)c1CSc1nnc(N)s1,·,1.2%,7.9%,-1.4,-4.7,?
COc1ccccc1N1CCN(C(=O)c2cc(S(=O)(=O)N3CCCCC3)ccc2C)CC1,·,0.8%,·,·,·,·
COc1ccc(-n2c(C)cc3cc(OC(C)=O)ccc32)cc1,18.4%,-18.5%,13.1%,10.7*,23.6,45.8%
Cc1ccsc1/C=N/NC(=O)Cc1cccn1C,10.6%,-11.3%,25.9%,21.3*,50.2,-8.0%
CCN1CCSc2ccc(C(=O)NCc3cccc(F)c3)cc21,-6.7%,-2.4%,3.8%,-1.5,-0.7,1.6%
COc1ccccc1NC(=O)c1cn(CCC#N)nc1-c1ccc(F)cc1,4.8%,-5.6%,-4.8%,-0.5,-4.3,11.7µM*
COc1cc(-c2[nH]ncc2CN2CCN(Cc3cccs3)CC2)cc(OC)c1OC,-1.4%,0.1%,?,-2.3,-1.6,?
CC1CCCCC1NC(=O)Cn1cnc2sccc2c1=O (configuration not stated),·,-1.6%,-4.4%,·,·,-6.6%
Cc1ccc(NC(=O)CN(C)C(=O)Cc2c(Cl)cccc2Cl)cc1,4.0%,-1.6%,?,-3.4,-2.5,?
CC(NC(=O)c1ccccc1NC(=O)CN1CCc2ccccc2C1)c1ccccc1 (configuration not stated),-2.1%,-7.6%,?,-2.4,-5.4,13.1µM*
CCN1/C(=C\C(=S)Nc2ccccc2)Sc2ccccc21,3.1%,-2.1%,-3.0%,30.8*,56.3*,23.6%
O=C(c1ccco1)c1cn(Cc2ccccc2Cl)c2ccccc12,-27.2%,-31.8%,?,41.5*,70.6,·
